In ChEMBL document CHEMBL4513216, “Probing the Open Global Health Chemical Diversity Library for Multistage-Active Starting Points for Next-Generation Antimalarials” (ACS Infect Dis, 2020) one finds INHIBITION data, which are given here for 54 compounds.

Hit rate of the full screen: of about 65,000 compounds, about 2,100 (3.2%) showed an effect of 50% or more. The median lay at about -52%. The sample holds strong results, similar compounds and a random draw of the others, so the mix is not that of the screen.

For the assay, the system named is Plasmodium falciparum. In words: Screen against P. falciparum Asexual Blood Stage (ABS), at 5uM. The class given is functional, Dd2. Conditions: tested at 5 uM.
With `CCN(CC)Cc1nc2c(o1)CN(S(=O)(=O)c1cccs1)C2`, the INHIBITION was -61.5%.

Take `Cc1ccc(N2CC3(COCCN(Cc4ccccn4)C3)OCC2=O)s1` (centres undefined): the INHIBITION is -89.9%.

`O=C(c1ccsc1)N1CCc2ncc(Cn3cncn3)n2CC1`: the INHIBITION is on record as -17.9%.

Regarding `CC(C)(C)OC(=O)N1CCCc2ccc(NCc3ccon3)cc21`, the INHIBITION is on record as -31.3%.

For the compound `C=C(C)CNC1CCCN(Cc2noc(C3CC3)n2)C1` (centres undefined), the INHIBITION is recorded as 32.4%.

As for `O=S(=O)(c1cccs1)N1CC[C@H]2[C@H]1CCN2CC1CC1`, the INHIBITION is on record as 57.7%.

For `COc1cc(CNc2cnn(C)c2)cc2c1OCCO2`, the INHIBITION is listed as -181%.

Turning to `CC(C(=O)N1CCN(Cc2ccc(C#N)cc2)CC1)n1ccnc1` (centres undefined), the INHIBITION is -162%.

`COc1ccc(CN(C)[C@@H]2CN(C(=O)c3cncs3)C[C@H]2O)cc1`: the INHIBITION was -40.5%.

For the compound `Cc1nn(C)c(N2CCOCC2)c1CNCc1ccc2c(c1)OCO2`, the INHIBITION is 64.5%.

On to `CCOC(=O)[C@H]1[C@@H](O)C(=O)N(C)C12CCN(C(=O)CC1CCCC1)CC2`, for which the INHIBITION is -1.62%.

For the compound `CC(C)c1nc(CN2CCCCC2)cs1`, the INHIBITION came to -114%.

Regarding `Cc1cccc(C(C(=O)NCCn2cccc2)N(C)C)c1` (centres undefined), the INHIBITION is on record as 42.5%.

Take `Cc1ncc(CN(C)Cc2nc3cc(Cl)ccc3n2C)s1`: the INHIBITION was -54.3%.

Take `COc1ccccc1NC(=O)N(CCO)Cc1ccsc1`: the INHIBITION is on record as -19.5%.

In the case of `CCc1noc(C(C)N(C)CC(=O)Nc2ccc(Cl)c(C(F)(F)F)c2)n1` (centres undefined), the INHIBITION was -75.8%.

For the compound `CCc1nc(C2CCCN2CCCSC)no1` (centres undefined), the INHIBITION is 42.3%.

With `CNC(=O)c1cn2cc(-c3cccc(Cl)c3)n(CC3CC3)c(=O)c2n1`, the INHIBITION was 19.5%.

With `Cc1ccc2c(c1)CCC21CCN(C(=O)CN(C)C)CC1`, the INHIBITION is recorded as 50.7%.

For `O=C(NC1CCC1)[C@H]1CCS(=O)(=O)[C@@H]2CN(CCc3ccccc3)C[C@H]12`, the INHIBITION is reported as -96.2%.

Turning to `CCC(Nc1nc(C)nc2onc(C)c12)c1nc(C)c(C)s1` (centres undefined), the INHIBITION was -38.1%.

With `CC(C)N(C)Cc1cnc2n1CCN(C(=O)Cc1ccccn1)C2`, the INHIBITION is given as -6.41%.

With `CC(C)Nc1nc(N2CCCC2)nc2c1CN(C(C)C)CC2`, the INHIBITION stood at 66.8%.

For the compound `CCOc1cc(C)nc(N2CCN(C(=O)C(C)NC(C)=O)CC2)n1` (centres undefined), the INHIBITION is listed as -92.3%.

In the case of `CC(C)Oc1ccc(CNC(=O)CC(F)(F)F)cc1F`, the INHIBITION is listed as -29.4%.

Consider `O=C(NC1CCC1)[C@@H]1CCO[C@@H]2CCN(CCc3ccccc3)C[C@H]21`, for which the INHIBITION is listed as 36.5%.

`CCCn1cc(CN2CCOCC2c2[nH]ncc2C)cn1` (centres undefined): the INHIBITION is on record as -155%.

For the compound `CNC(=O)C1(N2CCC[C@H]2C(=O)NC2CC2)CCCCC1`, the INHIBITION is listed as -145%.

`O=C(O)c1cn(CC2CCCN(c3nccc4occc34)C2)nn1` (centres undefined): the INHIBITION was -30.1%.

Take `CC(C)c1cc(C(=O)NCCc2nc(-c3cccnc3)n[nH]2)[nH]n1`: the INHIBITION was 14.9%.

With `COc1ccc(CN2CCC(C(N)=O)C2)c(Br)c1OC` (centres undefined), the INHIBITION is given as -93.4%.

For `Cc1ccc(CN2Cc3nnn(C)c3C(COCc3ccccc3)C2)s1` (centres undefined), the INHIBITION is -43.4%.

With `O=C(CCN1C(=O)CCC1=O)Nc1ccc(OCC(F)(F)F)nc1`, the INHIBITION is reported as -54.8%.

For `CCc1c(C)nc2cc(C3CCN(Cc4cccnc4)C3)nn2c1O` (centres undefined), the INHIBITION is given as -81.6%.

As for `CCN(CC)Cc1ccc(C(=O)NC2CCc3cc(Cl)ccc32)o1` (centres undefined), the INHIBITION is given as 56%.

For `COc1c(CNC2CCOc3c(Cl)cccc32)c(C)nn1C` (centres undefined), the INHIBITION was 10.1%.

Consider `FC(F)(F)c1cccc(OC2CCN(Cc3ncc[nH]3)CC2)c1`, for which the INHIBITION is -23%.

As to `Cc1nonc1CN(C)c1nc(-c2cccnc2)nc2c1CCNC2`, the INHIBITION was found to be 69.5%.

`Cc1ccc2c(c1)C(NC1CCN(C)CC1)CCCO2` (centres undefined): the INHIBITION is 66.8%.

As to `Cc1ccc(C)c(S(=O)(=O)N2CCN(C)C3(CCC(=O)N(C)CC3)C2)c1` (centres undefined), the INHIBITION is listed as -107%.

On to `CC(C)c1noc(CCCC(=O)N2CCN(S(C)(=O)=O)CC2)n1`, for which the INHIBITION was -41.7%.

On to `CCN(CC)C(=O)c1ccn(COc2cccc(Cl)c2Cl)n1`, for which the INHIBITION is given as -133%.

As to `CN(C)C(=O)CC1CC2(CCNCC2)c2cc(F)ccc21` (centres undefined), the INHIBITION is recorded as -22.3%.

`c1ccc2c(c1)CN(c1ncnc3c1CCNC3)CCO2`: the INHIBITION stood at 65.9%.

On to `Cc1ccc(S(=O)(=O)N2C[C@H]3C[C@H](NC(=O)c4ccccn4)[C@H]3C2)cc1`, for which the INHIBITION is -55.2%.

Regarding `OCCC1CN(c2nc(-c3ccncc3)nc3c2CCNCC3)CCO1` (centres undefined), the INHIBITION is recorded as -97.5%.

Consider `Cc1nc(CN2CCCC(NCc3ccc4ccccc4c3)C2)no1` (centres undefined), for which the INHIBITION amounted to -9.17%.

As for `CCOC(=O)Cc1n[nH]c(-c2cncc(Br)c2)n1`, the INHIBITION is recorded as -109%.

Consider `c1cnc(N2CCC3(CCN(CC4CCOC4)CC3)C2)nc1` (centres undefined), for which the INHIBITION is -14.7%.

On to `CCN(C)C[C@@H]1CN(S(=O)(=O)c2ccc(C#N)cc2)C[C@@H]1CO`, for which the INHIBITION is reported as 15.5%.

Consider `Cc1[nH]c2ccc(Cl)cc2c1CCNc1ncnc2c1CCNC2`, for which the INHIBITION was 52%.

For `COc1ccc(C(=O)NCC(c2cccn2C)N2CCN(C)CC2)cc1` (centres undefined), the INHIBITION stood at -35%.

Regarding `O=C1CC2(CCNCC2)C(=O)N1Cc1ccc(F)cc1`, the INHIBITION is reported as -53.4%.

Turning to `Cc1cc(C)n(CC2CCCN2Cc2ncc(C(C)(C)C)o2)n1` (centres undefined), the INHIBITION is listed as -80.1%.
